{"source": "the supplement of paper PMC8728848", "experiment_in_all_cases": "glycan array binding signal (z-score within array); higher = stronger binding", "conditions_in_all_cases": "glycan notation: IUPAC condensed, linker removed", "key": {"[1]": {"biological_target": "Fuc(a1-2)Gal(b1-3)[Fuc(a1-4)]GlcNAc", "method_in_brief": "(§1)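 Glycan array binding is given as a within-array Z-score, which can be read as non-binding when negative. The arrays, 3228 of them, came from the Consortium for Functional Glycomics database and were retained only where the protein sequence was available. Z-scores were averaged across arrays of the same protein sequence at different concentrations or buffers and across linkers.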"}, "Fuc(a1-2)Gal(b1-4)GlcNAc": {"biological_target": "Fuc(a1-2)Gal(b1-4)GlcNAc", "method_in_brief": "as §1"}, "[2]": {"biological_target": "Fuc(a1-2)Gal(b1-4)GlcNAc(b1-2)Man(a1-6)[Gal(b1-4)GlcNAc(b1-2)Man(a1-3)]Man(b1-4)GlcNAc(b1-4)GlcNAc", "method_in_brief": "as §1"}, "[3]": {"biological_target": "Fuc(a1-2)Gal(b1-4)GlcNAc(b1-3)Gal(b1-4)GlcNAc", "method_in_brief": "as §1"}, "[4]": {"biological_target": "Fuc(a1-2)[Gal(a1-3)]Gal(b1-3)GlcNAc", "method_in_brief": "as §1"}, "Fuc(a1-3)GlcNAc": {"biological_target": "Fuc(a1-3)GlcNAc", "method_in_brief": "as §1"}, "[5]": {"biological_target": "Fuc(a1-3)[Gal(b1-4)]GlcNAc(b1-4)Gal(b1-4)[Fuc(a1-3)]GlcNAc(b1-4)Gal(b1-4)[Fuc(a1-3)]GlcNAc", "method_in_brief": "as §1"}, "Gal(a1-3)Gal(b1-4)Glc": {"biological_target": "Gal(a1-3)Gal(b1-4)Glc", "method_in_brief": "as §1"}, "[6]": {"biological_target": "Gal(a1-3)[Gal(a1-4)]Gal(b1-4)GlcNAc", "method_in_brief": "as §1"}, "Gal(b1-4)Glc": {"biological_target": "Gal(b1-4)Glc", "method_in_brief": "as §1"}, "[7]": {"biological_target": "Gal(b1-4)GlcNAc(b1-6)Gal(b1-4)GlcNAc", "method_in_brief": "as §1"}, "Gal6S(b1-4)Glc": {"biological_target": "Gal6S(b1-4)Glc", "method_in_brief": "as §1"}, "[8]": {"biological_target": "GalNAc(b1-3)Gal(a1-4)Gal(b1-4)GlcNAc", "method_in_brief": "as §1"}, "GalNAc(b1-3)GalNAc": {"biological_target": "GalNAc(b1-3)GalNAc", "method_in_brief": "as §1"}, "[9]": {"biological_target": "GlcNAc(a1-6)Gal(b1-4)GlcNAc", "method_in_brief": "as §1"}, "Man(a1-2)Man(a1-3)Man": {"biological_target": "Man(a1-2)Man(a1-3)Man", "method_in_brief": "as §1"}, "[10]": {"biological_target": "Man(a1-2)Man(a1-3)[Man(a1-6)]Man(a1-6)[Man(a1-2)Man(a1-3)]Man(b1-4)GlcNAc(b1-4)GlcNAc", "method_in_brief": "as §1"}, "[11]": {"biological_target": "Man(a1-3)[Man(a1-6)]Man(a1-6)[Man(a1-3)]Man", "method_in_brief": "as §1"}, "[12]": {"biological_target": "Neu5Ac(a2-3)Gal(b1-3)GlcNAc(b1-3)Gal(b1-3)GlcNAc", "method_in_brief": "as §1"}, "[13]": {"biological_target": "Neu5Ac(a2-3)Gal(b1-3)GlcNAc6S", "method_in_brief": "as §1"}, "[14]": {"biological_target": "Neu5Ac(a2-6)Gal(b1-4)GlcNAc(b1-2)Man(a1-3)[GlcNAc(b1-2)Man(a1-6)]Man(b1-4)GlcNAc(b1-4)GlcNAc", "method_in_brief": "as §1"}, "[15]": {"biological_target": "Neu5Ac(a2-6)Gal(b1-4)GlcNAc(b1-2)Man(a1-3)[Neu5Ac(a2-6)Gal(b1-4)GlcNAc(b1-2)Man(a1-6)]Man(b1-4)GlcNAc(b1-4)GlcNAc", "method_in_brief": "as §1"}, "[16]": {"biological_target": "Neu5Gc(a2-3)Gal(b1-3)GlcNAc", "method_in_brief": "as §1"}, "[17]": {"biological_target": "Neu5Gc(b2-6)Gal(b1-4)GlcNAc", "method_in_brief": "as §1"}}, "note": "This excerpt belongs to a sample that is enriched for the strongest signals."}
{"binder": "Mannose Binding Protein (Lactobacillus plantarum) (protein) AERSEAALTHVDKDNFLKYFSLNGSATYDAKTGIVTITPNQNNQVGNFSLTSKIDMNKSFTLTGQVNLGSNPNGADGIGFAFHSGNTTDVGNAGGNLGIGGLQDAIGFKLDTWFNSYQAPSSDKNGSEISSTNSNGFGWNGDSANAPYGTFVKTSNQEISTANGSKVQRWWAQDTGESQALSKADIDGNFHDFVVNYDGATRTLTVSYTQASGKVLTWKTTVASSYQAMAMVVSASTGAAKNLQQFKLTSFDFQEAATVNVKYVDTTGHQLAQG", "values": [{"measurement": "glycan array binding signal (z-score)", "setting": "[1]", "result": -0.167}, {"measurement": "glycan array binding signal (z-score)", "setting": "Fuc(a1-2)Gal(b1-4)GlcNAc", "result": -0.102}, {"measurement": "glycan array binding signal (z-score)", "setting": "[2]", "result": -0.749}, {"measurement": "glycan array binding signal (z-score)", "setting": "[3]", "result": -0.358}, {"measurement": "glycan array binding signal (z-score)", "setting": "[4]", "result": -0.696}, {"measurement": "glycan array binding signal (z-score)", "setting": "Fuc(a1-3)GlcNAc", "result": -0.141}, {"measurement": "glycan array binding signal (z-score)", "setting": "[5]", "result": -0.071}, {"measurement": "glycan array binding signal (z-score)", "setting": "Gal(a1-3)Gal(b1-4)Glc", "result": 13.6}, {"measurement": "glycan array binding signal (z-score)", "setting": "[6]", "result": -0.551}, {"measurement": "glycan array binding signal (z-score)", "setting": "Gal(b1-4)Glc", "result": -0.319}, {"measurement": "glycan array binding signal (z-score)", "setting": "[7]", "result": -0.654}, {"measurement": "glycan array binding signal (z-score)", "setting": "Gal6S(b1-4)Glc", "result": 0.521}, {"measurement": "glycan array binding signal (z-score)", "setting": "[8]", "result": 4.17}, {"measurement": "glycan array binding signal (z-score)", "setting": "GalNAc(b1-3)GalNAc", "result": 2.15}, {"measurement": "glycan array binding signal (z-score)", "setting": "[9]", "result": -0.056}, {"measurement": "glycan array binding signal (z-score)", "setting": "Man(a1-2)Man(a1-3)Man", "result": 3.36}, {"measurement": "glycan array binding signal (z-score)", "setting": "[10]", "result": 0.227}, {"measurement": "glycan array binding signal (z-score)", "setting": "[11]", "result": 1.77}, {"measurement": "glycan array binding signal (z-score)", "setting": "[12]", "result": -0.526}, {"measurement": "glycan array binding signal (z-score)", "setting": "[13]", "result": -0.327}, {"measurement": "glycan array binding signal (z-score)", "setting": "[14]", "result": -0.444}, {"measurement": "glycan array binding signal (z-score)", "setting": "[15]", "result": -0.324}, {"measurement": "glycan array binding signal (z-score)", "setting": "[16]", "result": -0.785}, {"measurement": "glycan array binding signal (z-score)", "setting": "[17]", "result": 1.04}]}
